# Laboratory results published in PubChem BioAssay (EPA / NIEHS).
# The source made the active and inactive calls. The calls were made as follows: active = hit-call score of the fitted dose curve at least 0.9, where 1 is the maximum; inactive = score below 0.9.
# System: not listed separately
# Assay: ATG_DR4_LXR_CIS: Attagene CIS-FACTORIAL HepG2 Assay for human Liver X Receptor (LXR), DR4 submotif (AID 2282929)
# Details: HepG2 Attagene DR4 cis-reporter, mRNA transcription; AC50: actives raise or lower the signal unless noted; outcome: actives raise or lower the signal unless noted
# How it was run: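 Measures endogenous transcription factor activity via a DR4-driven reporter transcript in human HepG2 cells. Compounds incubated 24 h; mRNA quantified by RT-PCR and capillary electrophoresis, analysed as gain or loss of signal versus DMSO.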
Structure (SMILES),AC50,outcome
C=CC(=O)OCC(CO)(COCC(COC(=O)C=C)(COC(=O)C=C)COC(=O)C=C)COC(=O)C=C,4.59 µM (active),–
FC(F)(F)C(F)(F)C(F)(F)Br,–,inactive
COCC1CCC(CO)CC1 (centres undefined),–,inactive
C=COC(=O)C(C)(C)CCCCCC,–,inactive
CCCCc1ccc2ccccc2c1S(=O)(=O)O,–,inactive
C=Cc1ccc(O)c(OC)c1,–,inactive
FC(F)=C(F)C(F)(F)C(F)(F)C(F)(F)C(F)F,–,inactive
NS(=O)(=O)O,–,inactive
O=C1c2ccc(O)c(O)c2C(=O)c2c(O)ccc(O)c21,–,inactive
CCOC(=O)CN[C@@H](C(=O)N1CC[C@H]1C(=O)NCc1ccc(/C(N)=N/O)cc1)C1CCCCC1,–,inactive
CC(C)CCOCCC(C)C,–,inactive
C=CC(=C)CC/C=C(\C)CCC=C(C)C,–,inactive
Cc1ccc(N=Nc2c(O)ccc3ccccc23)c(C)c1,–,inactive
C=CC(=O)OCCN(CC)CC,26.6 µM (active),–
Cc1ccc(S(=O)(=O)O)cc1,–,inactive
CCCCCCCCCCCCOC(=O)c1cc(O)c(O)c(O)c1,6.4 µM (active),–
CCCCCCCCCCCCCCCC(=O)OC,–,inactive
CC1CCC(CO)CC1 (centres undefined),–,inactive
CCCCCC(C)OC(=O)COc1ccc(Cl)c2cccnc12 (centres undefined),100 µM (active),–

Structure (SMILES),AC50,outcome
FC(F)(F)N1C(F)(F)C(F)(F)OC(F)(F)C1(F)F,–,inactive
C/C=C/C(=O)C1=C(C)CCCC1(C)C,24.6 µM (active),–
CCc1ccccc1O,–,inactive
CNNCc1ccc(C(=O)NC(C)C)cc1,–,inactive
CCCCCCCCCCCC[N+](C)(C)CCCCCCCCCCCC,–,inactive
Cc1cc(=O)oc2cc(O)ccc12,–,inactive
Clc1ccc2c(Cl)ccnc2c1,–,inactive
CCCCCCCCCCCCCC[n+]1ccccc1,–,inactive
O=C(C=C(O)C(F)(F)F)C(F)(F)F,–,inactive
Cc1cccc2c1ccc1ccccc12,–,inactive
CCCCCCCCC1CCC(=O)O1 (centres undefined),–,inactive
c1ccc(CNc2ncnc3c2ncn3C2CCCCO2)cc1 (centres undefined),–,inactive
CCOC(OCC)C(=O)c1ccccc1,–,inactive
C[N+](C)(CCCNS(=O)(=O)CCC(F)(F)C(F)(F)C(F)(F)C(F)(F)C(F)(F)C(F)(F)F)CC(=O)[O-],–,inactive
Nc1ccn([C@@H]2O[C@H](CO)[C@@H](O)C2O)c(=O)n1 (some centres undefined),–,inactive
CC(C)(C)C1CCCCC1O (centres undefined),–,inactive
Cc1cncc(C)c1,–,inactive
CC(=O)CC(C)C,–,inactive

# Molecular target: Aryl hydrocarbon receptor (Homo sapiens) (UniProt P35869)
# Sequence (P35869 whole entry, looked up): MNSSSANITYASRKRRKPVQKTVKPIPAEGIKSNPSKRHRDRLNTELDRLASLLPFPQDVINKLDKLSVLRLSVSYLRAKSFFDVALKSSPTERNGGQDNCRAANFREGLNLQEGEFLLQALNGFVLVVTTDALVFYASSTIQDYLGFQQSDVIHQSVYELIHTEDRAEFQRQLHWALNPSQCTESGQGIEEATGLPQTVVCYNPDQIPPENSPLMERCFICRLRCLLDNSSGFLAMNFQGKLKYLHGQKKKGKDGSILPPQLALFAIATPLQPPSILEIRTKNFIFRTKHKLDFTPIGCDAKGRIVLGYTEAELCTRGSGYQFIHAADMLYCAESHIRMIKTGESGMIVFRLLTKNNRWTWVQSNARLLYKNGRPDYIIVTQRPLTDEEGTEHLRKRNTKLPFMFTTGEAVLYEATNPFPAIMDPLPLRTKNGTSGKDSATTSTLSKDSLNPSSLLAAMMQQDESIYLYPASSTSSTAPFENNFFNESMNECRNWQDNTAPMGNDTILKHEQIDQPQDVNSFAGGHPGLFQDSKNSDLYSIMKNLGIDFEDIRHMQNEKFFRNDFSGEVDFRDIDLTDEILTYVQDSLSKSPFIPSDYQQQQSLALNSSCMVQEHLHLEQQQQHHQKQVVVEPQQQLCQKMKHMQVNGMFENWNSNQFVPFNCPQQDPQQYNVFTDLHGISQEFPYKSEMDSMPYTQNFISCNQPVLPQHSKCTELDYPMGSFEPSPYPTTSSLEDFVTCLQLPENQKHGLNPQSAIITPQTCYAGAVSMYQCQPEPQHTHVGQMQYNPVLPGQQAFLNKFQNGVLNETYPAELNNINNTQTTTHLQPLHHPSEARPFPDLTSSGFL
# Assay: ATG_Ahr_CIS: Attagene CIS-FACTORIAL HepG2 Assay for human Aryl Hydrocarbon Receptor (Ahr) (AID 2282930)
# Details: HepG2 AhR cis-factorial reporter transcription; actives raise or lower the signal
# How it was run: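 HepG2 cells transiently transfected with cis-element-driven multiplexed reporter units; endogenous AhR activity read as reporter mRNA 24 h after dosing, via RT-PCR, 6-FAM labelling, HpaI digestion and capillary electrophoresis. Bidirectional fit relative to DMSO.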
Structure (SMILES),outcome,AC50
C=CC(=O)OCC(CO)(COCC(COC(=O)C=C)(COC(=O)C=C)COC(=O)C=C)COC(=O)C=C,inactive,–
FC(F)(F)C(F)(F)C(F)(F)Br,inactive,–
COCC1CCC(CO)CC1 (centres undefined),inactive,–
C=COC(=O)C(C)(C)CCCCCC,inactive,–
CCCCc1ccc2ccccc2c1S(=O)(=O)O,inactive,–
C=Cc1ccc(O)c(OC)c1,inactive,–
FC(F)=C(F)C(F)(F)C(F)(F)C(F)(F)C(F)F,inactive,–
NS(=O)(=O)O,inactive,–
O=C1c2ccc(O)c(O)c2C(=O)c2c(O)ccc(O)c21,–,0.0722 µM (active)
CCOC(=O)CN[C@@H](C(=O)N1CC[C@H]1C(=O)NCc1ccc(/C(N)=N/O)cc1)C1CCCCC1,inactive,–
CC(C)CCOCCC(C)C,inactive,–
C=CC(=C)CC/C=C(\C)CCC=C(C)C,inactive,–
Cc1ccc(N=Nc2c(O)ccc3ccccc23)c(C)c1,–,0.36 µM (active)
C=CC(=O)OCCN(CC)CC,–,65.6 µM (active)
Cc1ccc(S(=O)(=O)O)cc1,inactive,–
CCCCCCCCCCCCOC(=O)c1cc(O)c(O)c(O)c1,inactive,–
CCCCCCCCCCCCCCCC(=O)OC,inactive,–
CC1CCC(CO)CC1 (centres undefined),inactive,–
CCCCCC(C)OC(=O)COc1ccc(Cl)c2cccnc12 (centres undefined),inactive,–

Structure (SMILES),outcome,AC50
FC(F)(F)N1C(F)(F)C(F)(F)OC(F)(F)C1(F)F,inactive,–
C/C=C/C(=O)C1=C(C)CCCC1(C)C,–,72.2 µM (active)
CCc1ccccc1O,–,10.3 µM (active)
CNNCc1ccc(C(=O)NC(C)C)cc1,inactive,–
CCCCCCCCCCCC[N+](C)(C)CCCCCCCCCCCC,inactive,–
Cc1cc(=O)oc2cc(O)ccc12,inactive,–
Clc1ccc2c(Cl)ccnc2c1,–,19.8 µM (active)
CCCCCCCCCCCCCC[n+]1ccccc1,inactive,–
O=C(C=C(O)C(F)(F)F)C(F)(F)F,inactive,–
Cc1cccc2c1ccc1ccccc12,inactive,–
CCCCCCCCC1CCC(=O)O1 (centres undefined),inactive,–
c1ccc(CNc2ncnc3c2ncn3C2CCCCO2)cc1 (centres undefined),–,57 µM (active)
CCOC(OCC)C(=O)c1ccccc1,inactive,–
C[N+](C)(CCCNS(=O)(=O)CCC(F)(F)C(F)(F)C(F)(F)C(F)(F)C(F)(F)C(F)(F)F)CC(=O)[O-],–,0.0224 µM (active)
Nc1ccn([C@@H]2O[C@H](CO)[C@@H](O)C2O)c(=O)n1 (some centres undefined),inactive,–
CC(C)(C)C1CCCCC1O (centres undefined),inactive,–
Cc1cncc(C)c1,inactive,–
CC(=O)CC(C)C,inactive,–
